PubChem BioAssay AID1776 (NMMLSC, 2009)
The whole screen tested about 190,000 compounds, of which about 490 (0.26%) were called active. Many of the other results were omitted from the sample, so actives are more common in it than they were. Values without a mark were called inactive. No stated cut-off is given here; in the data, active means fluorescence above about 89; inactive means the rest.

Experiment: compound fluorescence on glutathione beads, profiling panel, artefact control, biophysical, 488/530 nm, flow cytometry (AID 1776);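 further: glutathione beads carrying GST-tagged Bcl family fusion proteins plus one bare bead set; values are compound well signal with DMSO vehicle wells as background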
Conditions: GSH beads flow cytometry, compound fluorescence 488/530 nm; at 10 µM; stronger effect = higher value

In order of rising fluorescence (KMESF):
1. COc1cc(-c2cc(C(=O)OCC(=O)Nc3ccc4c(c3)OCO4)c3ccccc3n2)cc(OC)c1OC  4
2. COc1ccc(COC(=O)N/N=C(\C)CC(=O)Nc2ccc(Cl)cc2)cc1  5
3. CCC1C=C(c2ccccc2)C=CN=C1N(CC)CC (stereo not given)  5
4. Cc1cccc(C(=O)OCC(=O)Nc2sc3c(c2C#N)CCC3)c1  5
5. Cc1ccc(CCC(=O)Nc2ncc(Cc3cc(Cl)ccc3Cl)s2)o1  7
6. O=C(/C=C/c1ccc(F)cc1)NC(=S)NNC(=O)c1cccnc1  7
7. Cc1cccc(N2Cc3ccccc3C2=NC(=O)c2ccc(Cl)nc2)c1  8
8. CCOC(=O)CC(=O)CSc1nc(-c2ccccc2)cc(-c2ccc(Cl)cc2)c1C#N  8
9. COc1cc(NC(=O)c2cc([N+](=O)[O-])ccc2Br)ccc1NC(=O)c1ccco1  8
10. Cc1nccc(-c2ccc(-n3c(C)ccc3C)cc2)n1  9
11. CC(Oc1ccccc1)C(=O)NN1Cc2ccccc2C1=N (stereo not given)  9
12. COc1cc(NC(=O)c2ccccc2NS(=O)(=O)c2ccc(Cl)s2)cc(OC)c1  9
13. Cc1ccccc1OCC(O)CN1CCN(c2ccccn2)CC1 (stereo not given)  9
14. COc1ccccc1CNC(=O)CN1CCC(n2cnc3cc(F)ccc32)CC1  10
15. CCCCC(NC(=O)c1cccc(Br)c1)C(=O)O (stereo not given)  10
16. NC(=O)c1ccc(N2CCOCC2)nc1  10
17. COc1cc([N+](=O)[O-])ccc1NC(=O)CN1CCCC1  10
18. O=C(NCC1CCCCC1)c1cc(S(=O)(=O)N2CCCCC2)ccc1N1CCOCC1  10
19. Cc1ccc2[nH]c(C(=O)O)c(NC(=O)c3ccccc3[N+](=O)[O-])c2c1  10
20. CCOC(=O)CNc1nc(Cl)nc(Nc2ccccc2)n1  10
21. CC(C)CC(=O)NC(=S)Nc1ccc(F)cc1F  10
22. Cc1cc(C)nc(Nc2cc([N+](=O)[O-])ccc2C)n1  10
23. CC(=O)Cc1nsc(NC(=O)c2ccc(Cl)cc2Cl)n1  10
24. CCN(CC)Cc1nc2sc(C)c(C)c2c(=O)[nH]1  11
25. CC(C)(C)c1ccc(NC(=O)COC(=O)CCc2nc3ccccc3c(=O)[nH]2)cc1  11
26. O=C(c1cnn(-c2ccc(Cl)cc2)c1)c1ccccc1O  11
27. Brc1ccc(CSc2ccc(-c3ccco3)nn2)cc1  11
28. Cc1ccc(C2NC(C(=O)O)CS2)cc1 (stereo not given)  11
29. COc1cccc(OC)c1C(=O)OCC(=O)/C(C#N)=C(\C)N  11
30. Cc1ccccc1Nc1nc(N)nc(CSc2ccccc2)n1  11
31. Cc1ccc(Cl)cc1NC(=O)COC(=O)CC(C)(C)C  12
32. CCC(=O)N1CCC(C(N)=O)(N2CCCCC2)CC1  12
33. O=C(CSc1nc2ccccc2[nH]1)Nc1nc(-c2ccccc2)c(-c2ccccc2)o1  12
34. Cc1cc(C)cc(C(=O)NC2C(=O)N3C(C(=O)O)=C(CSc4nnc(C)s4)CSC23)c1 (stereo not given)  12
35. CCS(=O)(=O)c1ccc(C(=O)NC)c(Cl)c1Cl  12
36. O=C(NCc1nnc(SCC(=O)N2CCCc3ccccc32)o1)c1ccccc1F  13
37. CN1CCN(C(=O)N2c3ccccc3CCc3ccccc32)CC1  13
38. COc1cc(-c2nnn(CC(=O)NCc3ccccc3)n2)cc(OC)c1OC  13
39. CCOc1cc(/C=N/NC(=O)OC)ccc1OCCSc1ccc(Cl)cc1  13
40. Cc1cccc(OCC(O)CN2CCN(CCN3C(=O)c4cccc5cccc(c45)C3=O)CC2)c1C (stereo not given)  13
41. Cc1ccc(-c2cn3cc([N+](=O)[O-])ccc3n2)cc1  13
42. COc1cccc(/C=C(/CC(=O)Nc2ccc(N3CCOCC3)cc2)c2nc3ccccc3s2)c1  13
43. CCC(C)c1ccc(NC(=S)NCc2ccccn2)cc1 (stereo not given)  13
44. COc1cc(CN2CCN(Cc3ccc(C)cc3)CC2)c([N+](=O)[O-])cc1OC  14
45. Cc1ccnc2nc(C(=O)Nc3nnc(-c4ccccc4)o3)nn12  14
46. O=c1c([N+](=O)[O-])cccn1Cc1ccc(F)cc1Cl  14
47. COC(=O)CC1=NN(c2nc(C)cc(C)n2)C(=O)C1  14
48. CCN(Cc1ccccc1)S(=O)(=O)c1cc(C(=O)O)ccc1OC  14
49. C/C(=N\NC(=O)NC1CCCCC1)c1ccc(OC(F)F)cc1OC(F)F  14
50. CCNC(=O)c1ccc(OCC(=O)Nc2ccc(F)cc2)c(OC)c1  14
51. CCOC(=O)C1CCN(c2ccc(C(=O)O)cc2[N+](=O)[O-])CC1  14
52. CCN(c1ccccc1)S(=O)(=O)c1ccc(N)cc1  14
53. CCc1nnc(NC(=O)c2cccs2)s1  15
54. CCc1ccc2ncc(C(=O)c3ccccc3)c(N3CCOCC3)c2c1  15
55. CCN1C(=O)/C(=c2\s/c(=C3\Sc4ccccc4N3C)c(=O)n2C)N(C)C1=S  15
56. O=C(Nc1ccccc1F)c1ccccc1-c1ccccc1  15
57. O=C(NCc1cccnc1)c1nc(-c2cccs2)no1  15
58. Cc1ccc(CN(Cc2cccnc2)C(=S)Nc2cc(Cl)ccc2C)cc1  15
59. Cc1cc(SCC(=O)NCCN2C(=O)CSC2=O)nc2ccccc12  15
60. CCOc1cc(C(=O)OCC(=O)Nc2cccc(C)c2)ccc1OCC(=O)N1CCOCC1  16
61. COCCCNc1nc2c(-c3cccc(C(F)(F)F)c3)nnn2c2ccccc12  16
62. CCOC(=O)CSc1ccccn1  16
63. O=C(CSc1ccc([N+](=O)[O-])cn1)Nc1ccc(N2CCOCC2)cc1  16
64. CCCCN1C(=O)/C(=C(/C#N)C(N)=O)c2ccccc21  16
65. CCCCNC(=O)CSc1nc2ccc(NC(=O)CSc3nnc(N)s3)cc2s1  17
66. OCCC1CN(Cc2ccccc2-c2ccco2)CCN1Cc1ccsc1 (stereo not given)  17
67. CCOC(=O)C1(Cc2cccc(OC)c2)CCN(Cc2csc(C(C)=O)c2)CC1  17
68. CC1CN(C(=S)SCC(=O)c2ccccc2)CC(C)O1 (stereo not given)  18
69. O=C(Nc1cc(Cl)cc(Cl)c1)C(NCCCO)c1ccccc1 (stereo not given)  18
70. COc1cc([C@H](Cc2ccccc2)NC(C)=O)oc(=O)c1  18
71. O=C(CN1CCN(c2ccc(Cl)cc2)CC1)NCc1cccs1  18
72. O=C(Cc1c(F)cccc1Cl)Nc1ncc([N+](=O)[O-])s1  18
73. O=S(=O)(Nc1cc(S(=O)(=O)N2CCOCC2)ccc1N1CCCC1)c1cccs1  19
74. NS(=O)(=O)c1ccc(NC(=S)NC(=O)c2cccc(Br)c2)cc1  19
75. CCN(Cc1ccccc1)C(=O)CN1C(=S)NC(C)(C)CC1C (stereo not given)  20
76. Cc1ccc(C(=O)NN(CCC#N)C2=NS(=O)(=O)c3ccccc32)cc1  20
77. CC(C)(C)NC(=O)CN1CCC(NC(=O)C23CC4CC(CC(C4)C2)C3)CC1  20
78. COCCNC(=O)C(c1ccc(C)o1)N(Cc1ccccc1)C(=O)Cn1nnc2ccccc21 (stereo not given)  21
79. Cc1ccc(CN2CCC(N3CCC(C(=O)NCC4CCCO4)CC3)CC2)o1 (stereo not given)  22
80. CC[C@H]1OC(=O)[C@H](C)[C@@H](O[C@H]2C[C@@](C)(OC)[C@@H](O)[C@H](C)O2)[C@H](C)[C@@H](O[C@@H]2O[C@H](C)C[C@H](N(C)C)[C@H]2O)[C@](C)(O)C[C@@H](C)[C@@H]2N[C@@H](COCCOC)O[C@H]([C@H]2C)[C@]1(C)O  22
81. Cc1nn(C)c(C)c1S(=O)(=O)N1CCC(CO)(Cc2ccc(Cl)cc2)CC1  23
82. CCOC(=O)C(NC(C)=O)C(=O)Nc1ccc(OC)cc1 (stereo not given)  24
83. O=C(COC(=O)C1CCCCC1)Nc1ccc([N+](=O)[O-])cc1  25
84. COc1ccccc1-n1c(=S)[nH]c2c(sc(=S)n2-c2ccc(C)cc2C)c1=O  25
85. COCC(C)NC(=O)CSc1nc2nn(-c3ccccc3)c(=O)c-2c2n1CCCCC2 (stereo not given)  25
86. Cc1ccc(CC2S/C(=C(/C#N)C(=O)N3CCOCC3)N(c3ccccc3)C2=O)cc1 (stereo not given)  25
87. CC1(c2ccccc2Cl)NC(=O)N(CC(=O)NC(=O)NCc2ccco2)C1=O (stereo not given)  27
88. CCNc1nc(NC(C)C)nc(N2CC(=O)N(CC(=O)OCC)C2=N)n1  29
89. Cc1ccc(C(C(=O)NCc2ccco2)N(CC2CCCO2)C(=O)Cn2nnc3ccccc32)cc1 (stereo not given)  37
90. CCN(CC)C(=O)CN(c1cccc([N+](=O)[O-])c1)S(=O)(=O)c1ccccc1  52

In the case of `Cc1ccc(Cl)cc1NC(=O)COC(=O)C1CCCCC1`, the fluorescence (KMESF) was 249 (active).
In the case of `CCc1nnc(NC(=O)c2nc3nccc(C)n3n2)s1`, the fluorescence (KMESF) was 259 (active).
In the case of `CC1CN(C(=O)CN2C(=O)NC(C)(c3ccccc3)C2=O)CC(C)O1` (stereo not given), the fluorescence (KMESF) was 263 (active).
With `COc1ccccc1N(C(=O)Cn1nnc2ccccc21)C(C(=O)NCc1ccco1)c1ccc(C)o1` (stereo not given) the fluorescence (KMESF) was 248 (active).
For `Cc1ncc(CC(=O)n2cc(C(=O)c3cc(Cl)ccc3O)cn2)s1`, the fluorescence (KMESF) was 256 (active).
For `O=S(=O)(Nc1ccccc1N1CCOCC1)c1ccc(Cl)s1`, the fluorescence (KMESF) was 266 (active).
In the case of `CCOC(=O)CSc1nccc(N(C)C)c1C#N`, the fluorescence (KMESF) was 281 (active).
For `OC(COc1cccc2ccccc12)CN1CCN(c2ccccn2)CC1` (stereo not given), the fluorescence (KMESF) was 265 (active).
With `Cc1ccc(-n2cc3ccc([N+](=O)[O-])cc3n2)cc1` the fluorescence (KMESF) was 104 (active).
In the case of `CCOc1ccc(S(=O)(=O)N(CC(=O)O)c2ccccc2)cc1`, the fluorescence (KMESF) was 264 (active).
